Results filed as inconclusive are left out. The source made the active and inactive calls. Rule for the calls, unless noted: active = hit-call score of the fitted dose curve at least 0.9, where 1 is the maximum; inconclusive = response in the unintended direction; inactive = score below 0.9.
What was measured:
[1] = target: human Peroxisome Proliferator-activated Receptor alpha (PPARa), PPARA (gene 5465) (UniProt Q07869); assay: ATG_PPARa_TRANS: Attagene TRANS-FACTORIAL HepG2 Assay for human Peroxisome Proliferator-activated Receptor alpha (PPARa) (AID 2283001);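 for AC50: potency for gain of reporter signal over DMSO so agonist or activator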
Chain of human Peroxisome Proliferator-activated Receptor alpha (PPARa), PPARA (gene 5465) (Q07869 whole entry, looked up, the tested form may be a part): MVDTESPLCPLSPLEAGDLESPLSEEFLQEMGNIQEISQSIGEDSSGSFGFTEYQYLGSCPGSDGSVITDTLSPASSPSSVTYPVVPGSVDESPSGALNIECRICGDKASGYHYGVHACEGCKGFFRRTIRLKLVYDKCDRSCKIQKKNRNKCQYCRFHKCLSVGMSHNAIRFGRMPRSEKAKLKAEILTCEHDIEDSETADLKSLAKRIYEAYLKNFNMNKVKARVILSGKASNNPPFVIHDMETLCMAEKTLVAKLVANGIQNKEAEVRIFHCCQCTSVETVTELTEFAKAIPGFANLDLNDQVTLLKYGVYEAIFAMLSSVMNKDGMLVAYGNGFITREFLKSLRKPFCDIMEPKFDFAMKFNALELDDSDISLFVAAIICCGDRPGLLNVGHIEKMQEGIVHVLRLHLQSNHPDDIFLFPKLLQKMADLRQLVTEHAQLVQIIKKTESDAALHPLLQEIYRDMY
How it was run: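 Transient HepG2 transfection, GAL4-UAS reporters, NR-Gal4 chimeras; 24 h compound exposure. Readout: reporter transcripts by RT-PCR, 6-FAM primer extension, HpaI digest, capillary electrophoresis. Positive direction vs DMSO baseline.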

[2] = read-out: Intercellular Adhesion Molecule 1 (ICAM1), ICAM1 (gene 3383); assay: BSK_3C_ICAM1: BioMAP Diversity Plus: 3C Assay for Intercellular Adhesion Molecule 1 (ICAM1) Biomarker Activity (AID 2283003; active = hit-call score of the fitted dose curve at least 0.9, where 1 is the maximum; inactive = score below 0.9); settings: primary human endothelial cells (HUVEC); actives raise or lower the signal
How it was run: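 Using DMSO as baseline, bidirectional curve fitting was applied to ICAM-1 ELISA signals from HUVEC in the 3C system, measured 24 h after compound addition.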

[3] = target: Peroxisome proliferator-activated receptor gamma (Homo sapiens) (UniProt P37231); assay: ATG_PPARg_TRANS: Attagene TRANS-FACTORIAL HepG2 Assay for human Peroxisome Proliferator-activated Receptor-gamma (PPARg) (AID 2283007)
Chain of Peroxisome proliferator-activated receptor gamma (Homo sapiens) (P37231 whole entry, looked up, the tested form may be a part): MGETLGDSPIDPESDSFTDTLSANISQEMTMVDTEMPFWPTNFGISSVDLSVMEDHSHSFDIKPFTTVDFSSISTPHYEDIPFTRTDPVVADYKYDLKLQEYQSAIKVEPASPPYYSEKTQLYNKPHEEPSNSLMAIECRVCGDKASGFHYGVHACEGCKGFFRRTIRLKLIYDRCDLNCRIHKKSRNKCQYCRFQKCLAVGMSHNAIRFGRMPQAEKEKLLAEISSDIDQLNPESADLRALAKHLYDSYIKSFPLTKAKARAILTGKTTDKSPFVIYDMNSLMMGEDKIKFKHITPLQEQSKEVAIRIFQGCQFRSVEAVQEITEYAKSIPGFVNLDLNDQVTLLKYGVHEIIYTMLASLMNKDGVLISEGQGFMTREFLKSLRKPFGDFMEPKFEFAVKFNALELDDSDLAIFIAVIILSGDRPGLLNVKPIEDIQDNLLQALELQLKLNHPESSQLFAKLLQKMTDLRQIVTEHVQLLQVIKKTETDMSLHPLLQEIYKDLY
How it was run: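 HepG2 cells transiently transfected with multiplexed GAL4-UAS reporter units and exogenous chimeric NR-Gal4 proteins; reporter mRNA quantified after 24 h compound exposure by RT-PCR, fluorescent labelling, HpaI digestion and capillary electrophoresis; gain-of-signal fitted versus DMSO baseline.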

[4] = target: human Retinoid X Receptor beta (RXRb), RXRB (gene 6257) (UniProt P28702); assay: ATG_RXRb_TRANS: Attagene TRANS-FACTORIAL HepG2 Assay for human Retinoid X Receptor beta (RXRb) (AID 2283013)
How it was run: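 After a 24 h incubation with test chemical, transfected HepG2 cells carrying NR-Gal4 fusions and GAL4-UAS reporter transcription units yield RNA whose reporter cDNA is FAM-labelled, HpaI-cut and sized by capillary electrophoresis; increases over DMSO are scored.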

[5] = target: human Thyroid Receptor alpha (THRa1), THRA (gene 7067) (UniProt P10827); assay: ATG_THRa1_TRANS: Attagene TRANS-FACTORIAL HepG2 Assay for human Thyroid Receptor alpha (THRa1) (AID 2283014)
Chain of human Thyroid Receptor alpha (THRa1), THRA (gene 7067) (P10827 whole entry, looked up, the tested form may be a part): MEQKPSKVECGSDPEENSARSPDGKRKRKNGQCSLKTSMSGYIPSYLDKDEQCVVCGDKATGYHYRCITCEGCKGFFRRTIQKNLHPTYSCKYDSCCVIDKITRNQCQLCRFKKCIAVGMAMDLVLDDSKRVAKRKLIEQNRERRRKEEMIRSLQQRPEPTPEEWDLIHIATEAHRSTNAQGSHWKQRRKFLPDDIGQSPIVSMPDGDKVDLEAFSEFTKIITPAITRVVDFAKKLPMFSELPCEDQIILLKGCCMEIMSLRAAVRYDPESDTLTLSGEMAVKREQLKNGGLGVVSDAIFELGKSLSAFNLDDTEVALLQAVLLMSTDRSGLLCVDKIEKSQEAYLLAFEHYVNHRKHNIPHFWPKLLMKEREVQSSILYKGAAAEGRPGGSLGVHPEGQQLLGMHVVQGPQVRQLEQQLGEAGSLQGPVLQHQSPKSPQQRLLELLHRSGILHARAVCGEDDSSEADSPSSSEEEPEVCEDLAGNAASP
How it was run: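 Reporter transcript induction, read by capillary electrophoresis of 6-FAM-labelled RT-PCR products, reflects activity of a transfected THRa1-Gal4 fusion in HepG2 liver cells. Cells were dosed for 24 h; activity was fitted in the positive direction against DMSO.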

[6] = read-out: E-selectin (Homo sapiens) (UniProt P16581); assay: BSK_3C_Eselectin: BioMAP Diversity Plus: 3C Assay for Eselectin Biomarker Activity (AID 2283015; active = hit-call score of the fitted dose curve at least 0.9, where 1 is the maximum; inactive = score below 0.9); settings: primary human endothelial cells (HUVEC); actives raise or lower the signal
How it was run: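 ELISA read-out of E-selectin on endothelial monolayers after 24 h chemical treatment. Human umbilical vein primary cells served as the system, with DMSO defining baseline activity for bidirectional fitting.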

[7] = read-out: Interleukin-1 alpha (IL1a), IL1A (gene 3552); assay: BSK_BE3C_IL1a: BioMAP Diversity Plus: BE3C Assay for Interleukin-1 alpha (IL1a) Biomarker Activity (AID 2283016; active = hit-call score of the fitted dose curve at least 0.9, where 1 is the maximum; inactive = score below 0.9); settings: primary human bronchial epithelial cells; actives raise or lower the signal
How it was run: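 Measured in human lung primary bronchial epithelial cells: IL-1a by ELISA at 24 h after dosing, with bidirectional fitting against DMSO.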

[8] = read-out: Monocyte Chemoattractant Protein-1 (MCP1), CCL2 (gene 6347); assay: BSK_3C_MCP1: BioMAP Diversity Plus: 3C Assay for Monocyte Chemoattractant Protein-1 (MCP1) Biomarker Activity (AID 2283017; active = hit-call score of the fitted dose curve at least 0.9, where 1 is the maximum; inactive = score below 0.9); settings: primary human endothelial cells (HUVEC); actives raise or lower the signal
How it was run: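 ELISA read-out of MCP-1 from human umbilical vein endothelial cell cultures harvested 24 h post-dosing. Gain or loss of signal was fitted relative to DMSO.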

[9] = read-out: Monocyte Chemoattractant Protein-1 (MCP1), CCL2 (gene 6347); assay: BSK_4H_MCP1: BioMAP Diversity Plus: 4H Assay for Monocyte Chemoattractant Protein-1 (MCP1) Biomarker Activity (AID 2283018; active = hit-call score of the fitted dose curve at least 0.9, where 1 is the maximum; inactive = score below 0.9); settings: primary human endothelial cells (HUVEC); actives raise or lower the signal
How it was run: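 Primary human umbilical vein endothelium is exposed to chemical for 24 h before MCP-1 is assayed by ELISA. Concentration-response fitted bidirectionally relative to DMSO.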

[10] = read-out: Human Leukocyte Antigen - DR isotype (HLADR), HLA-DRA (gene 3122); assay: BSK_3C_HLADR: BioMAP Diversity Plus: 3C Assay for Human Leukocyte Antigen - DR isotype (HLADR) Biomarker Activity (AID 2283019; active = hit-call score of the fitted dose curve at least 0.9, where 1 is the maximum; inactive = score below 0.9); settings: primary human endothelial cells (HUVEC); actives raise or lower the signal
How it was run: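 ELISA readout of surface HLA-DR on human umbilical vein endothelium, taken 24 h after chemical treatment. Gain- and loss-of-signal were both fitted relative to DMSO.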

[11] = read-out: Interleukin-8 (IL8), CXCL8 (gene 3576); assay: BSK_3C_IL8: BioMAP Diversity Plus: 3C Assay for Interleukin-8 (IL8) Biomarker Activity (AID 2283020; active = hit-call score of the fitted dose curve at least 0.9, where 1 is the maximum; inactive = score below 0.9); settings: primary human endothelial cells (HUVEC); actives raise or lower the signal
How it was run: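 Using DMSO-treated wells as the baseline, bidirectional curve fitting was applied to ELISA-measured IL-8 from human umbilical vein endothelial cultures sampled 24 h after compound addition.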

[12] = target: human Peroxisome Proliferator-activated Receptor delta (PPARd), PPARD (gene 5467) (UniProt Q03181); assay: ATG_PPARd_TRANS: Attagene TRANS-FACTORIAL HepG2 Assay for human Peroxisome Proliferator-activated Receptor delta (PPARd) (AID 2283002)
Chain of human Peroxisome Proliferator-activated Receptor delta (PPARd), PPARD (gene 5467) (Q03181 whole entry, looked up, the tested form may be a part): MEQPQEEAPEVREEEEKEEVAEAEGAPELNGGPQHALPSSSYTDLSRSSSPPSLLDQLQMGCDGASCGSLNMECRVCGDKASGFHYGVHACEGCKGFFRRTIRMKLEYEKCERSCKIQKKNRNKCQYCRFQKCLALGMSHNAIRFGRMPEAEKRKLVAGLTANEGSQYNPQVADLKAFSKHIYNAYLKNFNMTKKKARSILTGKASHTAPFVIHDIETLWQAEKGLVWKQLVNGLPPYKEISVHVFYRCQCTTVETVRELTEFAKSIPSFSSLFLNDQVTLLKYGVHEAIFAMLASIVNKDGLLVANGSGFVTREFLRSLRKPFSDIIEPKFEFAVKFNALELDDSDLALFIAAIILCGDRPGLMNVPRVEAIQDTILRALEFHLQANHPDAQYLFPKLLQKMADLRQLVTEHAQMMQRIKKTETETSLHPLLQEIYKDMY
How it was run: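 HepG2 cells transiently transfected with GAL4-UAS multiplexed reporter units driven by exogenous chimeric NR-GAL4 proteins; 24 h compound exposure. Reporter mRNA measured by RT-PCR, 6-FAM primer extension, HpaI digestion and capillary electrophoresis; gain of signal fitted relative to DMSO.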

[13] = target: Retinoic acid receptor RXR-alpha (Homo sapiens) (UniProt P19793); assay: ATG_RXRa_TRANS: Attagene TRANS-FACTORIAL HepG2 Assay for human Retinoid X Receptor alpha (RXRa) (AID 2283012)
Chain of Retinoic acid receptor RXR-alpha (Homo sapiens) (P19793 whole entry, looked up, the tested form may be a part): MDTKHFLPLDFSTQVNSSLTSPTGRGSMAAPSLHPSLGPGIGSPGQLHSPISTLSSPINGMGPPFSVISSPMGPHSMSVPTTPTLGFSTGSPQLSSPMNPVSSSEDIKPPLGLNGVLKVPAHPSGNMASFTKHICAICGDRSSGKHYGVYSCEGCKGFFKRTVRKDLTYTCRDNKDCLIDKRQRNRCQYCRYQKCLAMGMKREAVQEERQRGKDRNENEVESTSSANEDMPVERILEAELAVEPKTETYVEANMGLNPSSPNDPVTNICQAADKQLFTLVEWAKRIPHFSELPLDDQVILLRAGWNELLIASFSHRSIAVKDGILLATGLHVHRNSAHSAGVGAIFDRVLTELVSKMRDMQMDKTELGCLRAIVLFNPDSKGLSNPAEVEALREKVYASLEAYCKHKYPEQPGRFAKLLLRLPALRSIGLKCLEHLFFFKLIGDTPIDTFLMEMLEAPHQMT
How it was run: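 Chimeric NR-GAL4 trans-activation in HepG2, 24 h treatment; reporter transcripts quantified by fluorescence on capillary electrophoresis, analysed for upward change from DMSO.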

[14] = target: human RAR-related Orphan Receptor beta (RORb), RORB (gene 6096) (UniProt Q92753); assay: ATG_RORb_TRANS: Attagene TRANS-FACTORIAL HepG2 Assay for human RAR-related Orphan Receptor beta (RORb) (AID 2283010)
How it was run: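 Multiplexed transcription-factor reporter assay: HepG2 cells transiently carrying NR-Gal4/GAL4-UAS constructs, 24 h treatment, mRNA quantified by RT-PCR plus capillary electrophoresis fluorescence; activity scored as induction over DMSO.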

[15] = target: Nuclear receptor subfamily 1 group I member 2 (Homo sapiens) (UniProt O75469); assay: ATG_PXR_TRANS: Attagene TRANS-FACTORIAL HepG2 Assay for human Pregnane X Receptor (PXR) (AID 2283008)
How it was run: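 HepG2 transfected (FuGene 6) with GAL4-UAS reporter units + PXR-Gal4 chimera; dosed 24 h. Total RNA → oligo(dT) RT → PCR → 6-FAM primer extension → HpaI cut → CE. Gain-of-signal vs DMSO.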

[16] = target: human Retinoic Acid Receptor gamma (RARg), RARG (gene 5916) (UniProt P13631); assay: ATG_RARg_TRANS: Attagene TRANS-FACTORIAL HepG2 Assay for human Retinoic Acid Receptor gamma (RARg) (AID 2283009)
Chain of human Retinoic Acid Receptor gamma (RARg), RARG (gene 5916) (P13631 whole entry, looked up, the tested form may be a part): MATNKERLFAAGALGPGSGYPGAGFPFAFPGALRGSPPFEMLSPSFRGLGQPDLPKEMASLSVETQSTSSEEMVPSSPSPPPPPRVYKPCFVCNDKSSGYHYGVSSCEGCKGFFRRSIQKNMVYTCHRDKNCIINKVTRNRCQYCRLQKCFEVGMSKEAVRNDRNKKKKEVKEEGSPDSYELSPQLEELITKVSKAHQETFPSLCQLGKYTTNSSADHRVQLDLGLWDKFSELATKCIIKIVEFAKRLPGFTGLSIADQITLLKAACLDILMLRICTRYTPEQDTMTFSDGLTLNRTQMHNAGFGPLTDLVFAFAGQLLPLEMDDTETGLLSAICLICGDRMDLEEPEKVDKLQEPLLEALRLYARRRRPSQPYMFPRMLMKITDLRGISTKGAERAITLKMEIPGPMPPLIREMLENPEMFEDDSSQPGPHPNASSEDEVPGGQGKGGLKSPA
How it was run: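 Gain-of-signal relative to DMSO is reported from fluorescent capillary electrophoresis of RT-PCR reporter products. These came from HepG2 cells expressing transfected RARg-GAL4 chimeras with UAS reporters, harvested 24 h after dosing.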

[17] = target: human RAR-related Orphan Receptor gamma (RORg), RORC (gene 6097) (UniProt P51449); assay: ATG_RORg_TRANS: Attagene TRANS-FACTORIAL HepG2 Assay for human RAR-related Orphan Receptor gamma (RORg) (AID 2283011)
Chain of human RAR-related Orphan Receptor gamma (RORg), RORC (gene 6097) (P51449 whole entry, looked up, the tested form may be a part): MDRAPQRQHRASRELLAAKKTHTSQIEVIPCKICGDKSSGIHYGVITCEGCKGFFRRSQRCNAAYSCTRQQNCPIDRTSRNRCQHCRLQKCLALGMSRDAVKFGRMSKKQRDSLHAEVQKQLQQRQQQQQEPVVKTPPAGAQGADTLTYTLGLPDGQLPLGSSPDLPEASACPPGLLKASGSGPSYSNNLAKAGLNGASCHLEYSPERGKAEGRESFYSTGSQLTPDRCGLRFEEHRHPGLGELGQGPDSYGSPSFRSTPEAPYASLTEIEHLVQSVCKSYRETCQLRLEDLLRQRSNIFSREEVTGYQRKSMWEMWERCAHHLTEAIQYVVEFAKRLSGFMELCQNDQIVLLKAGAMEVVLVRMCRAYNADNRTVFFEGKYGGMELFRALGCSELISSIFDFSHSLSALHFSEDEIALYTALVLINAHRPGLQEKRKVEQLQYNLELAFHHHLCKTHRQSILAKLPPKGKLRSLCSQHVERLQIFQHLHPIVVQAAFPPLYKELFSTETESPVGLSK
How it was run: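 First, HepG2 liver cells were transfected with GAL4-UAS-driven reporter constructs and the RORg-Gal4 fusion. Next, they were treated with chemical for 24 h. Finally, reporter mRNA was quantified by RT-PCR and capillary electrophoresis, with upward activity fitted against DMSO.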

[18] = target: human Retinoic Acid Receptor beta (RARb), RARB (gene 5915) (UniProt P10826); assay: ATG_RARb_TRANS: Attagene TRANS-FACTORIAL HepG2 Assay for human Retinoic Acid Receptor beta (AID 2283004)
Chain of human Retinoic Acid Receptor beta (RARb), RARB (gene 5915) (P10826 whole entry, looked up): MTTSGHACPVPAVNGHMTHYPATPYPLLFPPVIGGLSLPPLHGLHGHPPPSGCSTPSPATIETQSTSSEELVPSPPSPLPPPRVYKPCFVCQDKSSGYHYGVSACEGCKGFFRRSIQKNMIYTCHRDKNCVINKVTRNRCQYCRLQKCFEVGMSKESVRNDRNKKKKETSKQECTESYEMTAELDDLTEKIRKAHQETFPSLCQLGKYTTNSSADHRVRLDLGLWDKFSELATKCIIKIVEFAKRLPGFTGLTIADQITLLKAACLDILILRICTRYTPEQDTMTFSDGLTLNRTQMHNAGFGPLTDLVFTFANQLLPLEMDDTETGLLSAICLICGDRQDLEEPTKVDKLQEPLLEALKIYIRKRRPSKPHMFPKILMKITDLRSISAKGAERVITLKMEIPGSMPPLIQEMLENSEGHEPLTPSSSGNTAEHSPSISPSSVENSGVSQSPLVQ
How it was run: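 Transient transfection of HepG2 with multiple reporter units → chemical dosing, 24 h → total RNA isolation → RT with oligo(dT) → reporter-specific PCR, 6-FAM primer extension, HpaI digest → capillary electrophoresis. Positive direction vs DMSO control.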

[19] = target: Retinoic acid receptor alpha (Homo sapiens) (UniProt P10276); assay: ATG_RARa_TRANS: Attagene TRANS-FACTORIAL HepG2 Assay for human Retinoic Acid Receptor alpha (RARa) (AID 2283005)
Chain of Retinoic acid receptor alpha (Homo sapiens) (P10276 whole entry, looked up, the tested form may be a part): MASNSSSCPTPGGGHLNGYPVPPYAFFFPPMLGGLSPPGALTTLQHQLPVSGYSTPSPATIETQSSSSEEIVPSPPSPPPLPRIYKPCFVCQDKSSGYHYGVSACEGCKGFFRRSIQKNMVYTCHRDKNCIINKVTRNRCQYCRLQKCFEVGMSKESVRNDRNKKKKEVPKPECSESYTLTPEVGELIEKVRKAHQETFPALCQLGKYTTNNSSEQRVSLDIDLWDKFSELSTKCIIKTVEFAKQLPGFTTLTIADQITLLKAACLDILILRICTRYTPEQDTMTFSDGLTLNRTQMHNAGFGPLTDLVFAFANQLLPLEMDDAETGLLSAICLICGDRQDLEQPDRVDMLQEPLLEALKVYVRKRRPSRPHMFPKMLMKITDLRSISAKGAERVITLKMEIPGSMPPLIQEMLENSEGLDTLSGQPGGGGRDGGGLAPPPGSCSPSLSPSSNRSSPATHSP
How it was run: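 HepG2 transiently transfected with multiplex GAL4-UAS reporter units including a human RARa–GAL4 chimera; 24 h compound exposure. Reporter mRNA quantified by RT-PCR, 6-FAM labeling and capillary electrophoresis; gain of signal versus DMSO.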

Measured: AC50

Chain of E-selectin (Homo sapiens) (P16581 whole entry, looked up): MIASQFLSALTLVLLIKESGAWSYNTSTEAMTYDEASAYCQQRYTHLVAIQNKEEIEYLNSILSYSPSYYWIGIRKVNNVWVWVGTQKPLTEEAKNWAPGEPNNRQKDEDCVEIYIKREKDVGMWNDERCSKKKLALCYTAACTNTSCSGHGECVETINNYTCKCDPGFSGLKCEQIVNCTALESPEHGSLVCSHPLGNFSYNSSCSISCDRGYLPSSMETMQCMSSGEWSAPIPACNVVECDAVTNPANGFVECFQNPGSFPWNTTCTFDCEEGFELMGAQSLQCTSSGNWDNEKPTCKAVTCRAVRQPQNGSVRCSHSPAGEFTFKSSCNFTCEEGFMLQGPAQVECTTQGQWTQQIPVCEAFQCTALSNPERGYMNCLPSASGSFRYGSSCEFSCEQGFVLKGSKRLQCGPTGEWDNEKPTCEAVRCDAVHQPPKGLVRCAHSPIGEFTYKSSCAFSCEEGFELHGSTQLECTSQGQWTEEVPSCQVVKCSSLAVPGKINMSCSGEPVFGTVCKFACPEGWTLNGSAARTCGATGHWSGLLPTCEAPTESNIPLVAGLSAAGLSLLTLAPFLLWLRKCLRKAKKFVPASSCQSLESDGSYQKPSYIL

C=C(C)[C@H]1CC=C(C)C(=O)C1
inactive: [1] | [2] | [4] | [5] | [6] | [7] | [8] | [9] | [10] | [11]
active: [3] 68.7 µM

CCCSc1ccc2nc(NC(=O)OC)[nH]c2c1
inactive: [1] | [12] | [13] | [4]

COc1ccc(COC(C)=O)cc1
inactive: [1] | [12] | [5]

Cc1occc(=O)c1OC(=O)C(C)C
inactive: [1] | [12] | [14] | [5]

COC(C)(C)CC(C)=O
inactive: [1] | [12] | [13] | [4] | [5]

CCCCOC(=O)CCCCCCCC(=O)OCCCC
not listed: [3] | [12] | [14] | [15] | [16] | [17] | [18] | [19]
inactive: all other assays above

NCc1ccco1
inactive: [1] | [12] | [15] | [16] | [14] | [17] | [4]

CC1(C)C(=O)N(Cl)C(=O)N1Br
inactive: [1] | [18] | [19] | [3] | [13] | [4] | [5]

Oc1c(Cl)cc(Cl)c(Cl)c1Cc1c(O)c(Cl)cc(Cl)c1Cl
inactive: [18] | [19] | [16] | [14] | [17] | [13]
active: [1] 11.1 µM | [2] 27.1 µM | [15] 5.79 µM | [4] 12.7 µM | [5] 0.657 µM | [6] 13 µM | [7] 2.02 µM | [8] 32.6 µM | [9] 1.31 µM | [10] 2.48 µM | [11] 28.2 µM

CCC(C)S (stereo not given)
inactive: [1] | [12] | [15] | [4]

CC1=NN(c2ccc(S(=O)(=O)O)cc2)C(=O)C1
inactive: [1] | [18] | [19] | [15] | [16] | [14] | [17] | [13] | [4] | [5]

CC(=O)O[C@H]1C[C@@H]2CC[C@@]1(C)C2(C)C
inactive: [1] | [18] | [19] | [3] | [16] | [13] | [4]

Cc1cc(CCC(=O)OCCOCCOCCOC(=O)CCc2cc(C)c(O)c(C(C)(C)C)c2)cc(C(C)(C)C)c1O
active: [3] 24.2 µM | [15] 23.3 µM | [8] 17.8 µM | [9] 17.8 µM | [10] 17.8 µM | [11] 32.3 µM
not listed: [12] | [13] | [14]
inactive: all other assays above

CCCC(C)C(O)CC (stereo not given)
inactive: [1] | [18] | [19] | [3] | [15] | [16] | [13]

Cc1c(OCC(F)(F)F)ccnc1CS(=O)c1nc2ccccc2[nH]1 (stereo not given)
inactive: [1] | [12] | [13]
active: [3] 23.7 µM

Nc1ccc(Cl)c([N+](=O)[O-])c1
inactive: [1] | [3] | [15] | [17]

CC[N+](C)(CC)CC
inactive: [1] | [19] | [3] | [16] | [13] | [5]

CCCCCCCCCC(C)C=O (stereo not given)
inactive: [15] | [16] | [13] | [4]
active: [1] 27.5 µM | [3] 18.5 µM

CCOC(=O)CC(C)O (stereo not given)
inactive: [1] | [3] | [15] | [16] | [17] | [13] | [5]

CCOc1ccc(NC(=O)CC(C)=O)cc1
inactive: [1] | [18] | [15] | [14] | [17]
